Values without a mark were called inactive. Results filed as inconclusive are left out. A call without a number means that no potency is given here. Activity calls are given as the source filed them. Unless noted, calls come from the whole dose curve.
How the values were obtained:
[1] = Nuclear factor erythroid 2-related factor 2/antioxidant responsive element (Nrf2/ARE) small molecule agonists: qHTS cell viability counter screen in human keratinocytes (AID 1919968; active = well fitted cell-killing curve with a large enough effect in the repeat runs; note: nearly all actives have a fitted effect of over 55% in size)
Outline: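 KeratinoSens cells (HaCaT keratinocytes stably carrying an ARE-luciferase reporter) were seeded at 1,500 cells/well and rested 5 h at 37 C/5% CO2. They were then exposed to compounds in DMSO for 23 h. Viability was read by CellTiter-Fluor fluorescence after 1 h.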

[2] = Nuclear factor erythroid 2-related factor 2/antioxidant responsive element (Nrf2/ARE) small molecule agonists: luciferase reporter gene qHTS assay in human keratinocytes (AID 1919969); note: nearly all actives have a fitted effect of over 35% in size
[3] = target: Gonadotropin-releasing hormone receptor (Homo sapiens) (UniProt P30968); experiment: Human gonadotropin-releasing hormone receptor (GnRHR) small molecule agonists, calcium flux assay in GnRHR-HEK293 cells (AID 1920063); note: nearly all actives have a fitted effect of over 35% in size; note: potency is the fitted concentration of half-maximal effect
Gonadotropin-releasing hormone receptor (Homo sapiens), sequence (P30968 whole entry, looked up): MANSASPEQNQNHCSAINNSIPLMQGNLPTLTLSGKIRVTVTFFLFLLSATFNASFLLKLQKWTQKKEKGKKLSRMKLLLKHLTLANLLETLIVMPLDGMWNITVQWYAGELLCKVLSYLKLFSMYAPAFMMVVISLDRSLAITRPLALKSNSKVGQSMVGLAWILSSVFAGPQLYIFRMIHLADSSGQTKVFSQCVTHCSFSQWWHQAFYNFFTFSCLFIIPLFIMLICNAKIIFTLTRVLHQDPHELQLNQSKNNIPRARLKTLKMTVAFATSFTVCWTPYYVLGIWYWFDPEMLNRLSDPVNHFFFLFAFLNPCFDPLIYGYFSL
Outline: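 HEK293 cells stably expressing human GnRHR were plated 18 h at 37 °C, loaded with calcium dye 1 h at 37 °C, then given compound in agonist mode; fluorescence (Ex/Em 480/540) read kinetically for 3 min at 1 s intervals.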

[4] = p53 small molecule agonists, cell-based qHTS assay with human liver microsomes (AID 1963577)
Outline: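 Cells carrying a p53-responsive bla reporter were rested 5 h (37 C, 5% CO2) before compound transfer. Human liver microsomes plus NADPH, 0.5 mg/mL final apiece, supplied metabolism during the 16 h 37 C exposure.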

[5] = p53 small molecule agonists, cell-based qHTS assay with rat liver microsomes (AID 1963578)
Outline: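 Fluorescence from a beta-lactamase reporter under a p53 response element was measured after cells had been incubated 16 h at 37 C with test compound and rat liver microsomes plus NADPH (0.5 mg/mL final each).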

[6] = p53 small molecule agonists, cell-based qHTS assay with human liver microsomes: qHTS cell viability counter screen (AID 1963579); note: nearly all actives have a fitted effect of over 45% in size
Outline: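 Seed p53RE-bla cells at 4,000 per well; incubate 5 h at 37 C; add compound, human liver microsomes and NADPH; incubate 16 h at 37 C; add CellTiter-Glo; after 30 min at room temperature, read luminescence.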

[7] = p53 small molecule agonists, cell-based qHTS assay with rat liver microsomes: qHTS cell viability counter screen (AID 1963580); note: nearly all actives have a fitted effect of over 45% in size
Outline: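 Intracellular ATP, by CellTiter-Glo luminescence, defines viability. HCT-116 p53RE-bla cells, 4,000 per well, were compound-treated in the presence of rat liver microsomes and NADPH for 16 h at 37 C.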

[8] = p53 small molecule agonists, cell-based qHTS assay: qHTS cell viability counter screen (AID 1963581); note: nearly all actives have a fitted effect of over 45% in size
Outline: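 p53RE-bla HCT-116 cells were exposed to compounds for 16 h at 37 C; after the beta-lactamase FRET read in the same wells, CellTiter-Glo was added and luminescence (intracellular ATP) read after 30 min at room temperature.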

[9] = p53 small molecule agonists, cell-based qHTS assay (AID 1963582; active = well fitted activation curve with a large enough effect in the signal ratio in the repeat runs, not every such curve was filed as active; the % refers to the signal ratio)
Outline: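 p53RE-bla beta-lactamase reporter cells rested 5 h at 37 C/5% CO2, then received compounds in DMSO by pin transfer and were incubated 16 h at 37 C. LiveBLAzer B/G FRET substrate was loaded for 2 h at room temperature before fluorescence reading.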

[10] = target: 5-hydroxytryptamine receptor 2A (Homo sapiens) (UniProt P28223); experiment: 5-hydroxytryptamine receptor 2A (HTR2A) small molecule agonists, cell-based qHTS assay (AID 1963587); note: nearly all actives have a fitted effect of over 30% in size; note: potency is the fitted concentration of half-maximal effect
5-hydroxytryptamine receptor 2A (Homo sapiens), sequence (P28223 whole entry, looked up): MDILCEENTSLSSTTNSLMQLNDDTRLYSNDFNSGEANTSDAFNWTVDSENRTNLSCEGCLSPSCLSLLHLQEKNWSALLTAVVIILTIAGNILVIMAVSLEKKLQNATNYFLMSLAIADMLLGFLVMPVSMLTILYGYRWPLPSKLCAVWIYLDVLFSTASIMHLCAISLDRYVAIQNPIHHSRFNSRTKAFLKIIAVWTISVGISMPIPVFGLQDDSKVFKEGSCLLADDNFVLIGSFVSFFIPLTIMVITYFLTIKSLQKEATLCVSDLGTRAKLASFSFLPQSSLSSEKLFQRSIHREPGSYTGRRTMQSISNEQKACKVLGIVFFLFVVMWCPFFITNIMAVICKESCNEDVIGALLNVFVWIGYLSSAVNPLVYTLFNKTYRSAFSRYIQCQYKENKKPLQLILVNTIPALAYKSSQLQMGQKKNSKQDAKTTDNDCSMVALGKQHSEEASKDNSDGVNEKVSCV
Outline: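 Kinetic calcium-flux fluorescence (2 min, 1 sec intervals) after compound addition in agonist mode. HTR2A-CHO cells were cultured 18 h, then dye-loaded 1 h at 37 C.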

[11] = target: Muscarinic acetylcholine receptor M1 (Homo sapiens) (UniProt P11229); experiment: Cholinergic receptor muscarinic 1 (CHRM1) small molecule antagonists, cell-based qHTS assay (AID 1963588); note: nearly all actives have a fitted effect of over 40% in size
Muscarinic acetylcholine receptor M1 (Homo sapiens), sequence (P11229 whole entry, looked up): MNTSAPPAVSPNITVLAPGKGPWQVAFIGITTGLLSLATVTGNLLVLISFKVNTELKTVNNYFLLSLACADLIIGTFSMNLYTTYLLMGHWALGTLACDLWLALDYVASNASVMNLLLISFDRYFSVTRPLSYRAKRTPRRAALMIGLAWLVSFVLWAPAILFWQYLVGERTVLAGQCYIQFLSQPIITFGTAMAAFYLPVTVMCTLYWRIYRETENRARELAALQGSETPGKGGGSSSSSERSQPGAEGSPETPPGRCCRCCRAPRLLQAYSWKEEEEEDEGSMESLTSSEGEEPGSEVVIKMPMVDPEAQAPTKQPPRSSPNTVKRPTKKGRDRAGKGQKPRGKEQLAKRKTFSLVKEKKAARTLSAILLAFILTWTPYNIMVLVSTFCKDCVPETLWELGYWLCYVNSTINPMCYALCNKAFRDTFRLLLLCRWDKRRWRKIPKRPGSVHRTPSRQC
Outline: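 CHRM1-CHO calcium-flux assay, antagonist mode. Cells were seeded 18 h, dye-loaded 1 h at 37 C and given compound for 5 min at RT, then acetylcholine was added at 50nM. FDSS fluorescence was read 3 min; 15 concentrations, three runs.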

[12] = target: Muscarinic acetylcholine receptor M1 (Homo sapiens) (UniProt P11229); experiment: Cholinergic receptor muscarinic 1 (CHRM1) small molecule agonists, cell-based qHTS assay (AID 1963589); note: nearly all actives have a fitted effect of over 35% in size
Outline: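 CHO cells stably expressing human CHRM1, seeded 18 h at 37 C/5% CO2, dye-loaded 1 h at 37 C, then given compound in agonist mode; intracellular calcium fluorescence read kinetically at 1 s intervals. Fifteen concentrations, three independent runs.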

[13] = cAMP Responsive Elements (CRE) small molecule agonists, cell-based qHTS assay (AID 1963590)
Outline: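 CRE-bla HEK 293T cells in DMEM with 10% dialyzed FBS, NEAA, pyruvate and 25 mM HEPES were plated 18 h at 37 C/5% CO2, then exposed to compounds in DMSO for 3 h before LiveBLAzer B/G FRET substrate addition.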

[14] = cAMP Responsive Elements (CRE) small molecule antagonists, cell-based qHTS assay (AID 1963591; active = well fitted inhibition curve with a large enough effect in the signal ratio in the repeat runs, not every such curve was filed as active; the % refers to the signal ratio)
Outline: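 CRE-bla HEK293T cells were plated 18 h at 37 °C/5% CO2, pinned with compound in DMSO, then stimulated with NKH477 at 0.25 uM final for 3 h. LiveBLAzer B/G FRET substrate was added and plates incubated 2 h at room temperature.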

[15] = target: Beta-2 adrenergic receptor (Homo sapiens) (UniProt P07550); experiment: Adrenergic beta2 receptor (ADRB2) small molecule antagonists, cell-based qHTS assay (AID 1963592); note: series mostly up to about 92 µM; nearly all actives have a fitted effect of over 50% in size
Beta-2 adrenergic receptor (Homo sapiens), sequence (P07550 whole entry, looked up): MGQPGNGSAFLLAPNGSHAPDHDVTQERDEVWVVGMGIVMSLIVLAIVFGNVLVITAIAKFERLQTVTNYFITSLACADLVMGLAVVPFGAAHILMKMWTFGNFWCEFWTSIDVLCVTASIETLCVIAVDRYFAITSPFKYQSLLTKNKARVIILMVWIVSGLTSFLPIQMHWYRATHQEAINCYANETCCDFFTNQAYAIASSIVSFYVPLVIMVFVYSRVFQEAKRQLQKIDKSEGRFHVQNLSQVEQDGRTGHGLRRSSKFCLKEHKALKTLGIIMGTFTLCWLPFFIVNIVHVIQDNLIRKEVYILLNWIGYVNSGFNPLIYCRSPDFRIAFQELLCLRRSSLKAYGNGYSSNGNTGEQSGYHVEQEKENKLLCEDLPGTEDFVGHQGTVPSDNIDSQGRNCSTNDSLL
Outline: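 Cells (CHO, stable ADRB2 overexpression) incubated 18-20hr at 37C; compounds added from DMSO; agonist mix (1nM isoproterenol, 100uM IBMX, 25uM Ro-20-1724) added; 0.5hr RT; d2-cAMP and anti-cAMP-cryptate added; 1hr RT; 665/615 nm read.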

[16] = target: D(2) dopamine receptor (Homo sapiens) (UniProt P14416); experiment: Dopamine D2 receptor (DRD2) small molecule agonists, cell-based qHTS assay (AID 1963594); note: nearly all actives have a fitted effect of over 35% in size
D(2) dopamine receptor (Homo sapiens), sequence (P14416 whole entry, looked up): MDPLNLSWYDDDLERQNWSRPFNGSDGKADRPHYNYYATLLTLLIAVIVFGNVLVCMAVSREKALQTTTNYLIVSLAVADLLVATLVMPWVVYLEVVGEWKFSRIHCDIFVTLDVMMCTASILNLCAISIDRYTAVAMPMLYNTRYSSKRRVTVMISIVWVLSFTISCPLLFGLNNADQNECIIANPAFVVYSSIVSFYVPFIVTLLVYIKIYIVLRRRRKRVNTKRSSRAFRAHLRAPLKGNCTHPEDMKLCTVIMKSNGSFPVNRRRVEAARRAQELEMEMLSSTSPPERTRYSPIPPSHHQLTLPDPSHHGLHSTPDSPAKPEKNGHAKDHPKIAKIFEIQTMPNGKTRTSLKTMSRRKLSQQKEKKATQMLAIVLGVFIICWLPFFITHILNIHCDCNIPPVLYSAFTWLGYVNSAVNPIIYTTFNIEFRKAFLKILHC
Outline: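 cAMP accumulation in DRD2-HEK293 cells measured by HTRF after 1 h detection; compounds added 10 min before NKH477 (200nM […]) forskolin-analogue stimulation, 30 min at room temperature, with Ro20-1724 present at 0.1 mM final.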

[17] = target: D(2) dopamine receptor (Homo sapiens) (UniProt P14416); experiment: Dopamine D2 receptor (DRD2) small molecule antagonists, cell-based qHTS assay (AID 1963595; active = well fitted inhibition curve with a large enough effect in the signal ratio in the repeat runs, with a control signal flat; the % refers to the signal ratio)
Outline: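 Antagonist mode in DRD2-HEK293 cells: after compound addition with 0.1 mM Ro20-1724, cells received quinpirole (12 nM) and NKH477 (200 nM) for 30 min at room temperature; HTRF cAMP read after 1 h detection.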

[18] = target: 5-hydroxytryptamine receptor 2A (Homo sapiens) (UniProt P28223); experiment: 5-hydroxytryptamine receptor 2A (HTR2A) small molecule antagonists, cell-based qHTS assay (AID 1963586); note: nearly all actives have a fitted effect of over 45% in size; note: potency is the fitted concentration of half-maximal effect
Outline: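 Antagonist-mode intracellular calcium assay: DOI (4 nM) added after 5 min compound pre-incubation at room temperature to dye-loaded HTR2A-CHO cells. Fluorescence followed for 3 min, sampled every second.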

[19] = target: Beta-2 adrenergic receptor (Homo sapiens) (UniProt P07550); experiment: Adrenergic beta2 receptor (ADRB2) small molecule agonists, cell-based qHTS assay (AID 1963593);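 note: CHO cells stably overexpressing human ADRB2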
Outline: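 CHO cells stably over-expressing ADRB2 were plated overnight at 37C, then dosed with compounds plus a stimulation mix containing 100uM IBMX and 25uM Ro-20-1724 for 0.5hr at room temperature. cAMP was measured by HTRF competition, 1hr.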

SMILES	Potency [1]	Potency [2]	Potency [3]	Potency [4]	Potency [5]	Potency [6]	Potency [7]	Potency [8]	Potency [9]	Potency [10]	Potency [11]	Potency [12]	Potency [13]	Potency [14]	Potency [15]	Potency [16]	Potency [17]	Potency [18]	Potency [19]
COC(=O)N/N=C/c1c[n+]([O-])c2ccccc2[n+]1[O-]	inactive	inactive	19 µM (active)	inactive	inactive	inactive	inactive	inactive	inactive	15.1 µM (active)	inactive	inactive	inactive	inactive	inactive	inactive	inactive		
Cc1cccc(N(C)C(=S)Oc2ccc3c(c2)CCC3)c1	inactive	inactive	inactive	inactive	inactive	inactive	inactive	inactive		inactive	inactive		inactive	inactive	inactive	inactive		1.3 µM (active)	inactive
N#Cc1c(F)cccc1F	inactive	inactive	inactive	inactive	inactive	inactive	inactive	inactive	inactive	inactive	inactive	inactive	inactive	inactive	inactive	inactive	inactive		inactive
Cc1[nH]cnc1CN1CCc2c(c3ccccc3n2C)C1=O	inactive	inactive	inactive	inactive	inactive	inactive	inactive	inactive	inactive				inactive	inactive	inactive	inactive	inactive		inactive
O=c1[nH]cccc1O	inactive	inactive	inactive	inactive	inactive	inactive	inactive		inactive	inactive	inactive	inactive	inactive	inactive	inactive	inactive	inactive	inactive	
CCn1nc(Cc2ccccc2)cc1C1CCN(C[C@H]2C[C@H](N(C)[C@@H](C(=O)O)C(C)C)C[C@@H]2c2cccc(F)c2)CC1	inactive	inactive	inactive	inactive	inactive	inactive	inactive	inactive		inactive	inactive	inactive					inactive	inactive	
CC(C)c1ccc(C(=O)N=C(N)N)cc1S(C)(=O)=O	inactive	inactive	inactive	inactive	inactive	inactive	inactive	inactive		inactive	inactive	inactive	inactive		inactive		inactive	inactive	inactive

— PubChem BioAssay (Tox21)
